In ChEMBL document CHEMBL4513216, “Probing the Open Global Health Chemical Diversity Library for Multistage-Active Starting Points for Next-Generation Antimalarials” (ACS Infect Dis, 2020):
Among all 65,000 compounds or so, about 2,100 (3.2%) showed an effect of 50% or more. The median lay at about -52%. The list comes from a sample in which strong results are over-represented; it also holds similar structures and randomly drawn compounds.

system: Plasmodium falciparum; assay: Screen against P. falciparum Asexual Blood Stage (ABS), at 5uM; assay type: functional, Dd2; settings: tested at 5 uM

SMILES | INHIBITION [%]
CC(C)Cc1cc(CN2C[C@@H]3CC[C@H]2CN(Cc2cscn2)C3)n[nH]1 | 66.6
Cc1cc(O)c(OCC(=O)Nc2nc3c(s2)CCCCC3)cn1 | -94.4
Cc1cc(-c2cccc3c2CCNC3)cnc1-n1cnnc1 | -24.9
Cc1nnc(-c2cccc(N3CCC(NC(C)CC(C)C)CC3)c2)s1 (centres undefined) | -15.1
COc1ccc(CCN2CCCC(CN(C)Cc3[nH]cnc3C)C2)cc1 (centres undefined) | -4.52
CC(C)c1nn(C)c(N(C)C)c1CNCc1cccc2cccnc12 | 67.5
c1cncc(-c2noc(CNc3ncnc4c3CCNCC4)n2)c1 | -88.2
NCC1Cc2cc(F)cc(-c3cnccn3)c2O1 (centres undefined) | 19.1
O=c1[nH]c(N2CCN(C3CC3)CC2)nc2c1cnn2-c1ccccc1 | 50.1
CC(C)N1CCc2[nH]nc(C(=O)N3CCN(C)CC3)c2C1 | 49.2
COC(=O)NCC(=O)N1CCC(c2cc3ccccc3[nH]2)CC1 | -109
COc1ccc(C(NCc2cccc(C#N)c2)C2CC2)cc1 (centres undefined) | 48.3
OCCC1CN(c2nc(-c3ccncc3)nc3c2CCNCC3)CCO1 (centres undefined) | -97.5
CC(C#N)CSc1ccccc1NCC(=O)NC1CCCCC1 (centres undefined) | -56.9
COCc1ncn2c1CN(C(=O)Nc1cccc(OC)c1)CC2 | -101
O=C1CC(c2ccc(F)cc2)c2cnn(C3CCCC3)c2N1 (centres undefined) | -115
c1ccc(-c2noc(CCCN3CCCC3Cn3cccn3)n2)cc1 (centres undefined) | 31.8
CC(C)c1nn(C)c(N(C)C)c1CNCc1ccccc1CN(C)C | 59.5
CCN1CCC(NC(=O)NCC(O)c2ccc(Cl)c(F)c2)CC1 (centres undefined) | -34.9
O=c1occ(CN2CCCCCC2)c(O)c1CN1CCOCC1 | -36
Cc1cccc(Nc2ccc(C3CCN(Cc4ncc[nH]4)CC3)nc2)n1 | 51.8
Cc1nccn1-c1ccc(N2CCC(NC(C)CC(C)C)CC2)cc1 (centres undefined) | 30.2
COCc1cn(C2CCN(CCC(C)c3ccccc3)CC2)nn1 (centres undefined) | -46.3
Cc1ccc(CN2CCC3(CC2)C(c2ccccc2)CC(=O)N3C)o1 (centres undefined) | 17.1
COc1c(C)cnc(CN2CCC(N(C)C(=O)C(C)OC)CC2)c1C (centres undefined) | -7.99
Clc1cccnc1N1CCC(C2CCN(Cc3cccnc3)CC2)C1 (centres undefined) | -49.5
c1ccc2c(c1)nnn2CCCNC1CCOC2(CCOCC2)C1 (centres undefined) | -4.37

SMILES | INHIBITION [%]
COCCN(C(=O)c1ccccn1)c1nc2c(s1)CCc1c-2cnn1C | 6.99
Cc1nc(CN(C)C2CCN(Cc3ccc4ccccc4n3)C2)no1 (centres undefined) | -24.6
Cc1csc(CNCC(C)c2nc3ccccc3o2)n1 (centres undefined) | -27.8
CCOC(=O)CN(C)Cc1cnc(C)s1 | -142
COCCO[C@H]1CCN(Cc2ccsc2)[C@H]1Cc1cccnc1 | 14.6
Cc1nc2ccccc2nc1CN1CCCC1Cn1cncn1 (centres undefined) | 62.3
CCNC(=O)[C@@H]1C[C@H](N)CN1c1cc(C(F)(F)F)nc(N2CCCC2)n1 | 54.7
Cn1cc(NS(=O)(=O)c2ccc3c(c2)CCCC3)ccc1=O | -133
CCCc1cncnc1N1CCC(NCc2ccncc2)CC1 | 66.1
CC(C)Cc1noc(CN(C)c2ncccn2)n1 | -64.8
CC(C)Oc1ncnc2c1CCN(Cc1cccs1)CC2 | -52.8
O=C(NCCN1CCOCC1)C(OC1CCCC1)c1ccccc1 (centres undefined) | -78
CCc1ccc(CN(Cc2ccco2)C(C)C(C)C)nc1 (centres undefined) | -199
O=C1CCCN1CC1CN(CC2CCOCC2)Cc2nccn2C1 (centres undefined) | -87
O=C1CCCN1Cc1ncn2c1CN(C(=O)N1CCCC1)CCC2 | -29.5
COc1ccccc1OC1CN(C(=O)c2ccccc2C(C)=O)C1 | -184
CCCc1cncnc1N1CCC(NCc2ccc(O)cc2)CC1 | 50.2
CCC(=O)N1CCCC1c1nc(N(C)C)ncc1-c1ccc(Cl)cc1 (centres undefined) | 19.6
O=C(O)[C@@H]1CN(C(=O)Cc2ccccc2Cl)C[C@H]1C1CC1 | -94
Cn1c2ccccc2c2ncn(CCN3CCOCC3)c(=O)c21 | -57.9
O=C(CCN1CCCC1)N1CC[C@@H](c2ccc3ccccc3c2)[C@H](O)C1 | 65.1
CC(=O)Nc1ccc(-c2cn(CCn3c(C)cc(C)nc3=O)nn2)cc1 | -49.9
COCCN(Cc1ccccn1)Cc1sccc1C | -158
Cc1ccc(NC(=O)CC2Cn3ncnc3NC2=O)cc1C (centres undefined) | -65.7
Cc1nc(C)n(CC2CCCN2Cc2ncc(C(C)(C)C)o2)n1 (centres undefined) | 61.9
CCn1cc(-c2cc(-c3cc(CN(C)C)cs3)nc(N)c2C#N)c(C)n1 | 60.3
COCCNCc1ccc(OCC(=O)NC(C)(C)C)cc1 | -80.9
